Assay outcomes: PubChem BioAssay, National Center for Advancing Translational Sciences (NCATS)
VDR inhibitor: inhibitors of human vitamin D receptor; P11473; VDR-SRC2-3 peptide fluorescence polarization, 2 h; Potency, µM, for the others: max response, negative = inhibition, actives largely listed as inhibitors; 400,000 compounds, 0.93% hits; also: potency is read from the fitted curve at half-maximal effect
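Compounds are added to VDR with labelled SRC2-3 coactivator peptide and held 2 h at room temperature. Inhibition of the VDR–peptide interaction is then read as a change in fluorescence polarization.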
PLK1 PBD block: inhibitors of human PLK1 polo-box domain binding; P53350; Plk1 PBD binding of FITC phosphopeptide, fluorescence polarization; Potency, µM, for inactives: max response, negative = inhibition, most hits filed as inhibitors; 360,000 compounds, 2.8% hits; also: potency is read from the fitted curve at half-maximal effect; series mostly up to about 57 µM; nearly all actives have a fitted effect of over 65% in size
G9a block: G9a (human) methyltransferase inhibition | Q96KQ7 | G9a H3K9 monomethylation, AlphaScreen, 2 h | Potency, µM (titrated, usually from 102 µM), without a hit: at the highest dose activity, negative = inhibition, hits mostly inhibitors | 350,000 compounds, 8.8% hits | AID 504332; also: potency is read from the fitted curve at half-maximal effect; nearly all actives have a fitted effect of over 75% in size
Target sequence (Q96KQ7 913-1193 limits assumed): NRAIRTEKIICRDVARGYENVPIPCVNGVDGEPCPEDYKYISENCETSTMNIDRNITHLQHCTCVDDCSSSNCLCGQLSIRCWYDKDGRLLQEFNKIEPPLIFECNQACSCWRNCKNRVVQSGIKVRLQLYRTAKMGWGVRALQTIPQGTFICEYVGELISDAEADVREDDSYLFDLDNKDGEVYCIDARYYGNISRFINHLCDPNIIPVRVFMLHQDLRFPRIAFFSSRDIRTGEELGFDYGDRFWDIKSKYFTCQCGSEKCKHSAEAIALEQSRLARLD
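Compounds were preincubated with 20 nM G9a for 15 min, after which biotinylated H3K9 peptide (500 nM) and SAM (20 uM) started a 2 h room-temperature reaction. Monomethylated product was quantified by antibody-based AlphaScreen chemiluminescence.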
MmCpn inh: M. maripaludis TRiC chaperonin inhibition | purified Mm-Cpn ATPase, ADP Transcreener TR-FRET | Potency, µM (doses to about 76.9 µM), inactives show top-dose activity, negative = inhibition, usual class: inhibitors | 330,000 compounds, 0.031% hits | AID 504842; also: potency is read from the fitted curve at half-maximal effect; nearly all actives have a fitted effect of over 80% in size
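Purified archaeal chaperonin (25 nM final) was preincubated with compound for 10 min at 37°C, then ATP (10 uM final) was added for 30 min at 37°C in Tris pH 7.4/KCl/MgCl2/DTT buffer. ADP was quantified by HTRF Transcreener TR-FRET.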
CCT modulator: cytosolic chaperonin activity modulation | purified chaperonin ATPase assay, HTRF ADP detection, 30 min | activity change, % (test concentration not listed), hits read low | 360,000 compounds, 0.3% hits | AID 651819; in the data active = activity change below about -30%
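Enzyme 40 or 20 nM (batch-dependent) in Tris pH 7.4/KCl/MgCl2/DTT; cpd 76 uM single point; ATP 10 uM; 30 min 37 °C; Transcreener ADP HTRF detection, 30 min RT; ratio 665/615.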
Sfp inh: blocks B. subtilis Sfp PPTase activity | Q9F4F7 | Biochemical Sfp PPTase activity, qHTS | 310,000 compounds, 3.5% hits | Potency, µM, inactives show largest response in the series, negative = inhibition, hits mostly inhibitors;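 also: the enzyme is Sfp with the accession as filed and its product quenches rhodamine fluorescence; potency is read from the fitted curve at half-maximal effect; 0% = enzyme reaction without inhibitor and -100% = no enzyme wells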
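Step 1, compound plus 15 nM Sfp-PPTase, 15 min, room temperature. Step 2, add rhodamine-CoA (5 uM) and BHQ-2-YbbR (12.5 uM). Step 3, read 525/598 nm fluorescence at 0 and 30 min.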
An asterisk follows results filed as active; [ ] = dose if it differs, or a comment. Sampled rows, rich in hits. Any-hit rate of the full collection: about 10%. Unless noted, calls follow the shape of the dose curve; as a rule, active = well fitted curve in the direction sought with a large enough effect; inconclusive = small, poorly fitted or top-dose-only effect, or another doubt; inactive = no such curve, though single readings can be large; an effect the other way counts as inactive or inconclusive. Unless noted, % is scaled to controls: 0 for no effect and ±100 for the full control effect.

Screening Cc1nc(N)sc1-c1csc(Nc2ccccc2)n1 returned VDR inhibitor inconclusive, PLK1 PBD block 27µM*, G9a block inconclusive, MmCpn inh 2%, CCT modulator 0 and Sfp inh -10%.
`Cc1cc(NC(=O)CCCN2C(=O)c3cccc4cccc(c34)C2=O)no1` gave VDR inhibitor -20%, PLK1 PBD block -10%, G9a block 1%, MmCpn inh 0%, CCT modulator 2 and Sfp inh 6%.
O=S(=O)(Nc1ccccn1)c1ccc(-n2cccn2)cc1 was read as VDR inhibitor 1%, PLK1 PBD block 6%, G9a block 15%, MmCpn inh 1%, CCT modulator -82* and Sfp inh 16%.
COc1ccccc1C(=O)Nc1ccccc1C(=O)OCc1cc(=O)n2ccsc2n1 was read as VDR inhibitor 11% and G9a block -3%[12.7 µM].
`O=C(CN1CCCCCC1)Nc1ccccc1F` gave VDR inhibitor -6%, PLK1 PBD block -8%, G9a block 8.9µM*, MmCpn inh -5%, CCT modulator 14 and Sfp inh inconclusive.
For FC(F)(F)c1cc(NC(=S)Nc2ccc3cc4ccccc4cc3c2)cc(C(F)(F)F)c1 the results were VDR inhibitor 22µM* and Sfp inh -25%.
For CCOC(=O)C(=NCCOC)NNc1cc(Cl)ccc1Cl the results were VDR inhibitor -10%, PLK1 PBD block -4%, G9a block 40µM*, MmCpn inh -10%, CCT modulator -4 and Sfp inh -28%.
For CC[C@H](C)[C@H](NC(=O)[C@H](CCCNC(=N)N)NC(=O)[C@@H]1CCCN1C(=O)[C@H](Cc1ccccc1)NC(=O)[C@H](Cc1cnc[nH]1)NC(=O)[C@H](CCCNC(=N)N)NC(=O)[C@@H](NC(=O)[C@H](C)NC(=O)[C@H](CCC(=O)O)NC(=O)[C@H](CC(N)=O)NC(=O)[C@@H](N)CCCCN)C(C)C)C(=O)N[C@@H](Cc1c[nH]c2ccccc12)C(=O)N[C@@H](CC(C)C)C(=O)O the results were VDR inhibitor 7% and Sfp inh 5%.
`Cc1ccc(N2CC(NC(=O)c3ccc(S(=O)(=O)N4CCOCC4)cc3)CC2=O)cc1C` (configuration not stated) gave VDR inhibitor 6% and G9a block inconclusive.
Screening COc1ccc(CCNC(=O)/C=C/c2ccco2)cc1OC returned VDR inhibitor -18%, PLK1 PBD block -24%, G9a block 14µM*, MmCpn inh 0%, CCT modulator 0 and Sfp inh 45µM*.
Screening CCOc1ccc(N2CC(=O)SC2=S)cc1 returned VDR inhibitor 18%, PLK1 PBD block -5%, G9a block -40%, MmCpn inh 0%, CCT modulator -2 and Sfp inh 1%.
Screening COc1ccc(NC(=O)Cn2c(=O)nc(-c3ccccc3)c3ccccc32)cc1OC returned VDR inhibitor 5% and G9a block 25%[59 µM].
Screening Cc1ccc(NC(=O)Cc2ccc(NC(=O)N3CCCCc4ccccc43)cc2)cc1Cl returned VDR inhibitor 1% and G9a block 18%[59 µM].
Screening COc1ccc(Nc2nc(Nc3ccc(OC)cc3OC)nc(N3CCN(C)CC3)n2)c(OC)c1 returned VDR inhibitor -15%, PLK1 PBD block -7%, G9a block 13µM*, MmCpn inh 1%, CCT modulator 0 and Sfp inh inconclusive.
`CC(C)NC(=O)c1sc(=S)n2c1[nH]c(=O)c1ccc(C(=O)NCCc3ccc(Cl)cc3)cc12` gave VDR inhibitor -20%, PLK1 PBD block 27µM*, G9a block 45µM*, MmCpn inh 1%, CCT modulator -3 and Sfp inh -1%.
For O=C(Cn1c(O)c(N=NC(=O)c2ccncc2)c2ccccc21)Nc1ccccc1 the results were VDR inhibitor -3%, PLK1 PBD block -4%, G9a block -2%[59 µM], MmCpn inh 0%, CCT modulator -3 and Sfp inh -23%.
`COc1ccc(-c2[nH]ncc2/C=N\NS(=O)(=O)c2ccccc2)cc1OC` gave VDR inhibitor -25%, PLK1 PBD block -10%, G9a block 50µM*, MmCpn inh -1%, CCT modulator -1 and Sfp inh -4%.
For COc1ccc(-n2c(-c3ccc(Cl)cc3)cc3c2CC(C)(C)CC3=O)c(OC)c1 the results were VDR inhibitor 22% and G9a block 13µM*.
For CCCCN(CC)CCCNC(=O)c1cc2c(=O)[nH]c3ccccc3c2n1C the results were VDR inhibitor 7% and G9a block 1%[59 µM].
O=C(O)c1ccccc1C(=O)Nc1ccc(Oc2ccccc2)cc1 was read as VDR inhibitor 20%, PLK1 PBD block -13%, MmCpn inh -21%, CCT modulator -7 and Sfp inh 9%.
`COc1cccc(C2C(C(=O)c3cc4ccccc4o3)=C(O)C(=O)N2c2cc(C)on2)c1OC` (configuration not stated) gave VDR inhibitor -5%, PLK1 PBD block -9%, G9a block 45µM*, MmCpn inh -19%, CCT modulator -4 and Sfp inh 19%.
For O=C(CSc1nc2ccc(NC(=O)c3ccccc3C(=O)O)cc2s1)Nc1c(Cl)cccc1Cl the results were VDR inhibitor -16%, PLK1 PBD block -19%, G9a block 71µM*, MmCpn inh -15%, CCT modulator 1 and Sfp inh -4%.
Cc1cccc(-c2c3c(=O)n(C)c(=O)n(C)c3cn2-c2ccccc2O)c1 was read as VDR inhibitor 10%, PLK1 PBD block -10%, G9a block inconclusive, MmCpn inh 3%, CCT modulator -1 and Sfp inh 50µM*.
For Brc1cccc(OCCCCN2CCCCC2)c1 the results were VDR inhibitor -8%, PLK1 PBD block -2%, G9a block 7.1µM*, MmCpn inh -1%, CCT modulator -1 and Sfp inh -12%.
For CCOc1ccc(NC(=O)COc2ccc(S(=O)(=O)NC3CCCCC3)cc2)cc1 the results were VDR inhibitor -9% and G9a block -27%[59 µM].
For CCn1cc(C(=O)NCc2ccc(C)cc2)c(=O)c2cc(S(=O)(=O)N3CCCCCC3)ccc21 the results were VDR inhibitor 15% and G9a block -14%[59 µM].
For O=C1NC(=Nc2ccccc2)S/C1=C\C=C\c1ccco1 the results were VDR inhibitor inconclusive, PLK1 PBD block inconclusive, G9a block inconclusive, MmCpn inh -2%, CCT modulator 2 and Sfp inh 14%.
